Measured values: PubChem BioAssay (Tox21)
Records with an inconclusive call do not appear. Activity calls are given as the source filed them. Calls come from the whole dose curve; as a rule, active = well fitted curve in the direction sought with a large enough effect in the repeat runs; inconclusive = weak or mixed curves; inactive = no such curve, though single readings can be large; an effect the other way counts as inactive or inconclusive.

Columns and labels:
[1] = A CellTox Green Cytotoxicity Assay to monitor cytotoxicity in HEK293 cells - 24 hour (AID 1224875); note: nearly all actives have a fitted effect of over 45% in size; note: potency is the fitted concentration of half-maximal effect
In short: (§1)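 Read-out: fluorescence of a cell-impermeant cyanine dye staining DNA of dead cells, proportional to cytotoxicity. HEK293, 600 cells/well with reagent, compound (23 nL DMSO) added after 5 h; reads at 0, 8, 16, 24, 32, 40 h.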

[2] = A CellTox Green Cytotoxicity Assay to monitor cytotoxicity in HepG2 cells - 16 hour (AID 1224876); note: nearly all actives have a fitted effect of over 45% in size; note: potency is the fitted concentration of half-maximal effect
In short: (§2)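 HepG2, 600 cells/well premixed w/ CellTox Green; 5 h settle, 37 C/5% CO2; pintool cpd add (DMSO); 37 C, 40 h; fluorescence read at 0, 8, 16, 24, 32, 40 h.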

[3] = qHTS RealTime-Glo MT Cell Viability Assay in HepG2 cells - 32 hour (AID 1224877); note: nearly all actives have a fitted effect of over 55% in size; note: potency is the fitted concentration of half-maximal effect
In short: (§3)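 HepG2 cells (600/well) were dispensed with RealTime-Glo reagents, incubated 5 h at 37 °C, then treated with compounds in DMSO for up to 40 h. Nonlytic NanoLuc luminescence reflecting viable cells was read at each stated time point.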

[4] = A CellTox Green Cytotoxicity Assay to monitor cytotoxicity in HepG2 cells - 24 hour (AID 1224878); note: nearly all actives have a fitted effect of over 45% in size; note: potency is the fitted concentration of half-maximal effect
In short: as §2

[5] = A CellTox Green Cytotoxicity Assay to monitor cytotoxicity in HepG2 cells - 40 hour (AID 1224879); note: nearly all actives have a fitted effect of over 40% in size; note: potency is the fitted concentration of half-maximal effect
In short: as §2

[6] = qHTS RealTime-Glo MT Cell Viability Assay in HEK293 cells - 0 hour (AID 1224880); note: nearly all actives have a fitted effect of over 45% in size; note: potency is the fitted concentration of half-maximal effect
In short: (§4)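 Luminescence readout at each listed time point; HEK293, 600 cells/well, RealTime-Glo MT reagent added with cells; compounds pinned (23 nL in DMSO) after 5 h at 37 C; continuous culture at 37 C.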

[7] = A CellTox Green Cytotoxicity Assay to monitor cytotoxicity in HEK293 cells - 32 hour (AID 1224881); note: nearly all actives have a fitted effect of over 40% in size; note: potency is the fitted concentration of half-maximal effect
In short: as §1

[8] = A CellTox Green Cytotoxicity Assay to monitor cytotoxicity in HepG2 cells - 0 hour (AID 1224882); note: nearly all actives have a fitted effect of over 35% in size
In short: as §2

[9] = A CellTox Green Cytotoxicity Assay to monitor cytotoxicity in HepG2 cells - 32 hour (AID 1224883); note: nearly all actives have a fitted effect of over 50% in size; note: potency is the fitted concentration of half-maximal effect
In short: as §2

[10] = A CellTox Green Cytotoxicity Assay to monitor cytotoxicity in HEK293 cells - 8 hour (AID 1224884); note: nearly all actives have a fitted effect of over 35% in size
In short: as §1

[11] = qHTS RealTime-Glo MT Cell Viability Assay in HepG2 cells - 16 hour (AID 1224885); note: nearly all actives have a fitted effect of over 50% in size; note: potency is the fitted concentration of half-maximal effect
In short: as §3

[12] = qHTS RealTime-Glo MT Cell Viability Assay in HEK293 cells - 24 hour (AID 1224886); note: nearly all actives have a fitted effect of over 50% in size; note: potency is the fitted concentration of half-maximal effect
In short: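 HEK293 cells seeded with NanoLuc/prosubstrate reagent, rested 5 h at 37 C, then dosed and kept at 37 C up to 40 h. Nonlytic real-time luminescence from viable cells read at 0, 8, 16, 24, 32 and 40 h.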

[13] = qHTS RealTime-Glo MT Cell Viability Assay in HEK293 cells - 8 hour (AID 1224887); note: nearly all actives have a fitted effect of over 50% in size; note: potency is the fitted concentration of half-maximal effect
In short: as §4

[14] = A CellTox Green Cytotoxicity Assay to monitor cytotoxicity in HEK293 cells - 16 hour (AID 1224888); note: nearly all actives have a fitted effect of over 35% in size; note: potency is the fitted concentration of half-maximal effect
In short: as §1

[15] = qHTS RealTime-Glo MT Cell Viability Assay in HepG2 cells - 0 hour (AID 1224889); note: nearly all actives have a fitted effect of over 50% in size
In short: as §3

[16] = A CellTox Green Cytotoxicity Assay to monitor cytotoxicity in HepG2 cells - 8 hour (AID 1224890); note: nearly all actives have a fitted effect of over 45% in size; note: potency is the fitted concentration of half-maximal effect
In short: as §2

[17] = qHTS assay to identify small molecule antagonists of the androgen receptor (AR) signaling pathway using the MDA cell line in the presence of 0.5 nM R1881 - cell viability counter screen (AID 1259242); note: nearly all actives have a fitted effect of over 45% in size; note: potency is the fitted concentration of half-maximal effect
In short: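 Live-cell protease fluorescence, CellTiter-Fluor, 30 min at 37C. Cells: MDA-kb2, 3,000/well, preincubated 5 hr. Compounds plus 0.5 nM R1881 final, 16 hr, 37C, 0% CO2.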

[18] = biological target: Androgen receptor (Homo sapiens) (UniProt P10275); assay: qHTS assay to identify small molecule antagonists of the androgen receptor (AR) signaling pathway using the MDA cell line in the presence of 0.5 nM R1881 (AID 1259243); note: nearly all actives have a fitted effect of over 50% in size
In short: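 MDA-kb2, MMTV-luc (AR/GR elements); 3,000 cells/well; cpd + 0.5 nM R1881 final; 16 hr 37C, 0% CO2; ONE-Glo 30 min RT; luminescence.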

[19] = biological target: Estrogen receptor (Homo sapiens) (UniProt P03372); assay: qHTS assay to identify small molecule antagonists of the estrogen receptor alpha (ER-alpha) signaling pathway using the BG1 cell line in the presence of 0.1 nM 17-beta-estradiol (AID 1259244); note: nearly all actives have a fitted effect of over 50% in size; note: potency is the fitted concentration of half-maximal effect
In short: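 Luminescence after ONE-Glo (30 min, room temperature) measured ERE-luciferase activity in VM7Luc4E2 cells treated 22 h with compound and 0.1 nM final 17beta-estradiol as stimulator.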

[20] = qHTS assay to identify small molecule antagonists of the estrogen receptor alpha (ER-alpha) signaling pathway using the BG1 cell line in the presence of 0.1 nM 17-beta-estradiol - cell viability counter screen (AID 1259241); note: nearly all actives have a fitted effect of over 40% in size
In short: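 Cells were plated and left 24 hr, compounds in DMSO were pinned in, 17beta-estradiol was added to 0.1 nM final, and after 22 hr CellTiter-Fluor reagent was added for 30 min before fluorescence was read.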

Measured: Potency

Estrogen receptor (Homo sapiens), sequence (P03372 whole entry, looked up): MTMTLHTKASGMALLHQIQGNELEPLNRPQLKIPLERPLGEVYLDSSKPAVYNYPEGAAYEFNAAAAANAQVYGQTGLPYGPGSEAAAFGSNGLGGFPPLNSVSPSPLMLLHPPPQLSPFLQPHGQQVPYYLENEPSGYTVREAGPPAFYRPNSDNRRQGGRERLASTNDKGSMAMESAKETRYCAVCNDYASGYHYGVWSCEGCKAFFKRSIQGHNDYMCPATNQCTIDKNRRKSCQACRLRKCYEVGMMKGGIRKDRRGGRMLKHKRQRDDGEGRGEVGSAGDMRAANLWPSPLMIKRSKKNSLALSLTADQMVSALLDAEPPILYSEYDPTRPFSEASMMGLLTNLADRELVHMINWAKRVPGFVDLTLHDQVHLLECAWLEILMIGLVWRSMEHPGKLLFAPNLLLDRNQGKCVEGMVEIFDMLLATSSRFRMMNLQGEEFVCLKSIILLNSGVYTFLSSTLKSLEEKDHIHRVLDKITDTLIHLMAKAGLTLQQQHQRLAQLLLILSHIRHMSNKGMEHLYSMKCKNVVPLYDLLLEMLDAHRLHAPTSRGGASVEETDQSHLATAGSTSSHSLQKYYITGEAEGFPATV
Androgen receptor (Homo sapiens), sequence (P10275 whole entry, looked up): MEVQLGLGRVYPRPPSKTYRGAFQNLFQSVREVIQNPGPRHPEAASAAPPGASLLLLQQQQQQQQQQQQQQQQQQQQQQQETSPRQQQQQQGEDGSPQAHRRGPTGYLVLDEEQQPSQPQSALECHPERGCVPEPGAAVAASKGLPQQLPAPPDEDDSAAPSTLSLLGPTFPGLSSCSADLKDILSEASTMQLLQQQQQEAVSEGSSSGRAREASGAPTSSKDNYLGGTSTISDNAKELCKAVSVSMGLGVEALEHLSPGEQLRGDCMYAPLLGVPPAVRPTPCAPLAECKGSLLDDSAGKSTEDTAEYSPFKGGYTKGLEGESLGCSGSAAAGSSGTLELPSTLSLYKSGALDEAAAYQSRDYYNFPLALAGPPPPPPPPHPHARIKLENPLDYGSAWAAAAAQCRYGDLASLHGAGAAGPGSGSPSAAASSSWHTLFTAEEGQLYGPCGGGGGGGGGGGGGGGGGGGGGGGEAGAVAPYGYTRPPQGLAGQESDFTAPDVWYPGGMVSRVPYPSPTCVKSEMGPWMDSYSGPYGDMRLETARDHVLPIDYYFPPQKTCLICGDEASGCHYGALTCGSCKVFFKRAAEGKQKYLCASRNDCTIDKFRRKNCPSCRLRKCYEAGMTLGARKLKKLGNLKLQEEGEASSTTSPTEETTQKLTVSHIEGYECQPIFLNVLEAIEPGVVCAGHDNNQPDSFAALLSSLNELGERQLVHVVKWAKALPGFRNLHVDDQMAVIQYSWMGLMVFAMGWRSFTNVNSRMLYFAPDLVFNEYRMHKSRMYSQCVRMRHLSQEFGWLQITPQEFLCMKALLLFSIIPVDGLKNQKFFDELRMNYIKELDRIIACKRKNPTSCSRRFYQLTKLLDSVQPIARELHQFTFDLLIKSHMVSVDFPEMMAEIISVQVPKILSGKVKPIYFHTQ

C=C(C)CCO
not listed: [20]
inactive: all other assays above

CCn1c2ccccc2c2ccccc21
not listed: [13] | [18]
inactive: all other assays above

C/C=C/C(=O)C1=C(C)C=CCC1(C)C
not listed: [8]
inactive: all other assays above

CCCCCc1ccc(O)cc1
inactive: [3] | [6] | [8] | [11] | [15] | [17] | [19]
active: [1] 38.9 µM | [2] 49 µM | [4] 49 µM | [5] 43.6 µM | [7] 34.7 µM | [9] 49 µM | [13] 21.9 µM | [14] 38.9 µM

Oc1ccc(C2(c3ccc(O)c(C4CCCCC4)c3)CCCCC2)cc1C1CCCCC1
active: [2] 34.7 µM | [3] 34.7 µM | [4] 34.7 µM | [5] 24.5 µM | [6] 49 µM | [9] 34.7 µM | [11] 38.9 µM | [12] 38.9 µM | [13] 43.6 µM | [17] 43.3 µM | [19] 43.3 µM
inactive: [1] | [7] | [8] | [10] | [14] | [15]

Oc1ccc(Cl)cc1C1CCCC1
inactive: [3] | [6] | [8] | [11] | [15] | [17] | [19]
active: [1] 54.9 µM | [2] 54.9 µM | [4] 54.9 µM | [5] 54.9 µM | [7] 49 µM | [9] 54.9 µM | [13] 27.5 µM | [16] 49 µM

CCSCC
not listed: [18] | [19] | [20]
inactive: all other assays above

Nc1cc([N+](=O)[O-])ccc1Cl
not listed: [18] | [19] | [20]
inactive: all other assays above
